# Reference: PubChem BioAssay (NCATS)
# Records with an inconclusive call do not appear. Entries that show only a call come without a potency. The source made the active and inactive calls. Calls come from the whole dose curve; as a rule, active = well fitted inhibition curve with a large enough effect; inconclusive = small, poorly fitted or top-dose-only effect; inactive = flat fitted curve, though single readings scatter.
# System: DIV30
# Experiment: qHTS profiling for inhibitors of Plasmodium falciparum proliferation (AID 504749); note: nearly all actives have a fitted effect of over 60% in size
# Settings: P. falciparum in erythrocytes, SYBR Green DNA, 72 h; series mostly up to 28.7 µM
# Outline: (§1)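 Three-day growth assay of blood-stage parasites in erythrocytes (0.3% parasitemia, 2.5% hematocrit) at 37 C, 5% CO2, quantified by SYBR Green DNA staining after overnight detergent lysis.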
# Potency is the fitted concentration of half-maximal effect.
row,Structure (SMILES),Potency
1,CN1CCC[C@@H]1CCO[C@](C)(c1ccccc1)c1ccc(Cl)cc1,inactive
2,CN1CCN(c2cc3c(cc2F)c(=O)c(C(=O)O)cn3-c2ccc(F)cc2)CC1,inactive
3,CC(C)(C)CC(C)(C)c1ccc(O)c(-n2nc3ccccc3n2)c1,inactive
4,Cc1ccc2c(Br)cc(Br)c(O)c2n1,16.9 µM (active)
5,CCCCCN=C(N)N/N=C/c1c[nH]c2ccc(OC)cc12,12 µM (active)
6,COC(=O)C(c1ccccc1Cl)N1CCc2sccc2C1 (configuration not stated),inactive
7,CN(Cc1ccc(C(C)(C)C)cc1)Cc1cccc2ccccc12,inactive
8,CN1CCN(c2c(F)cc3c(=O)c(C(=O)O)cn4c3c2SCC4)CC1,inactive
9,CCN(CC)CCOC(=O)C1(c2ccccc2)CCCC1,inactive
10,NC1CCN(c2nc3c(cc2F)c(=O)c(C(=O)O)cn3-c2ccc(F)cc2F)C1 (configuration not stated),inactive
11,C[N+]1(C)CCC(=C(c2ccccc2)c2ccccc2)CC1,inactive
12,CC(=O)O[C@H]1C[C@@H]2CC[C@@H]3[C@H](CC[C@@]4(C)[C@H]3C[C@H]([N+]3(C)CCCCC3)[C@@H]4OC(C)=O)[C@@]2(C)C[C@@H]1N1CCCCC1,inactive
13,Clc1cccc(C(c2ccc3nc[nH]c3c2)n2ccnc2)c1 (configuration not stated),12 µM (active)
14,COc1ccc(C(Cl)=C(c2ccc(OC)cc2)c2ccc(OC)cc2)cc1,inactive
15,O=C1C(O)=C(O)C(=O)C(O)=C1O,inactive
16,O=[N+]([O-])c1cccc(S(=O)(=O)NCCNS(=O)(=O)c2cccc([N+](=O)[O-])c2)c1,inactive
17,CC1CCc2c(N3CCC(O)CC3)c(F)cc3c(=O)c(C(=O)O)cn1c23 (configuration not stated),inactive
18,Oc1c(Cl)cc(Cl)c(Cl)c1Cc1c(O)c(Cl)cc(Cl)c1Cl,13.5 µM (active)
19,COc1ccccc1N1CCN(CCCCNC(=O)c2ccc(-c3ccc(C(C)=O)cc3)cc2)CC1,inactive
20,CC(C)[N+](C)(C)CC(O)COc1cccc2ccccc12 (configuration not stated),inactive
21,CC[N+](C)(CC)CCOC(=O)C(O)(c1ccccc1)C1CCCCC1 (configuration not stated),inactive

# System: Dd2
# Experiment: as above
# Settings: P. falciparum in erythrocytes, SYBR Green DNA, 72 h; series mostly up to 28.7 µM
# Outline: as §1
row,Structure (SMILES),Potency
1,O=C(CN1CCN(Cc2ccc3c(c2)OCO3)CC1)N1c2ccccc2Sc2ccccc21,11.2 µM (active)
2,CN1CCC(OC(c2ccccc2)c2ccccc2)CC1,3.98 µM (active)
3,CC(C)(C)CC(C)(C)c1ccc(O)c(-n2nc3ccccc3n2)c1,12.6 µM (active)
4,Cc1ccc2c(Br)cc(Br)c(O)c2n1,11.2 µM (active)
5,CCCCCN=C(N)N/N=C/c1c[nH]c2ccc(OC)cc12,3.16 µM (active)
6,Cc1ncc(CO)c(C=O)c1O,inactive
7,COC(=O)C(c1ccccc1Cl)N1CCc2sccc2C1 (configuration not stated),inactive
8,O=C(O)CCc1nc2ccccc2[nH]1,0.0007 µM (active)
9,CN1CCN(c2c(F)cc3c(=O)c(C(=O)O)cn4c3c2SCC4)CC1,10 µM (active)
10,CCN(CC)CCOC(=O)C1(c2ccccc2)CCCC1,8.91 µM (active)
11,C[N+]1(C)CCC(=C(c2ccccc2)c2ccccc2)CC1,inactive
12,CN1CCc2cccc3c2[C@H]1Cc1ccc(O)c(O)c1-3,inactive
13,NC(N)=NN=C(/C=C/c1ccc([N+](=O)[O-])o1)/C=C/c1ccc([N+](=O)[O-])o1,2.82 µM (active)
14,CC(C)(Cc1c[nH]c2ccccc12)NCC(O)COc1ccccc1C#N (configuration not stated),12.6 µM (active)
15,CNCCCCOc1ccccc1Cc1ccccc1,2.51 µM (active)
16,O=C(CCN1CCN2CCCC2C1)N1c2ccccc2Sc2ccc(Cl)cc21 (configuration not stated),6.31 µM (active)
17,O=C1C(O)=C(O)C(=O)C(O)=C1O,10 µM (active)
18,O=[N+]([O-])c1cccc(S(=O)(=O)NCCNS(=O)(=O)c2cccc([N+](=O)[O-])c2)c1,inactive
19,CC1CCc2c(N3CCC(O)CC3)c(F)cc3c(=O)c(C(=O)O)cn1c23 (configuration not stated),inactive
20,Oc1c(Cl)cc(Cl)c(Cl)c1Cc1c(O)c(Cl)cc(Cl)c1Cl,12.6 µM (active)
21,OC(C#CCN1CCCC1)(c1ccccc1)c1ccccc1,8.91 µM (active)
22,CN(C)CCOC(c1ccc(Cl)cc1)c1ccccn1 (configuration not stated),4.47 µM (active)
23,COc1ccccc1N1CCN(CCCCNC(=O)c2ccc(-c3ccc(C(C)=O)cc3)cc2)CC1,inactive
24,CC(C)(C)NC[C@H](O)COc1nsnc1N1CCOCC1,5.62 µM (active)
25,CN(C)CCN1C(=O)c2ccccc2N(C)c2ccccc21,11.2 µM (active)
26,CCN(CC)CCOc1ccccc1C(=O)CCc1ccccc1,4.47 µM (active)

# System: ECU
# Experiment: as above
# Settings: P. falciparum in erythrocytes, SYBR Green DNA, 72 h; series mostly up to 28.7 µM
# Outline: as §1
row,Structure (SMILES),Potency
1,CN1CCC[C@@H]1CCO[C@](C)(c1ccccc1)c1ccc(Cl)cc1,inactive
2,CN1CCC(OC(c2ccccc2)c2ccccc2)CC1,inactive
3,CN1CCN(c2cc3c(cc2F)c(=O)c(C(=O)O)cn3-c2ccc(F)cc2)CC1,inactive
4,CCCCCN=C(N)N/N=C/c1c[nH]c2ccc(OC)cc12,8.91 µM (active)
5,O=C(NC1CCN(CCc2c[nH]c3ccccc23)CC1)c1ccccc1,inactive
6,Cc1ncc(CO)c(C=O)c1O,inactive
7,CN(Cc1ccc(C(C)(C)C)cc1)Cc1cccc2ccccc12,inactive
8,CN1CCN(C2=Nc3ccccc3Sc3ccc(Cl)cc32)CC1,inactive
9,CCN(CC)CCOC(=O)C1(c2ccccc2)CCCC1,inactive
10,C[N+]1(C)CCC(=C(c2ccccc2)c2ccccc2)CC1,inactive
11,CC(=O)O[C@H]1C[C@@H]2CC[C@@H]3[C@H](CC[C@@]4(C)[C@H]3C[C@H]([N+]3(C)CCCCC3)[C@@H]4OC(C)=O)[C@@]2(C)C[C@@H]1N1CCCCC1,inactive
12,NC(N)=NN=C(/C=C/c1ccc([N+](=O)[O-])o1)/C=C/c1ccc([N+](=O)[O-])o1,12.6 µM (active)
13,Clc1cccc(C(c2ccc3nc[nH]c3c2)n2ccnc2)c1 (configuration not stated),3.16 µM (active)
14,COc1ccc(C(Cl)=C(c2ccc(OC)cc2)c2ccc(OC)cc2)cc1,2.24 µM (active)
15,O=C(CCN1CCN2CCCC2C1)N1c2ccccc2Sc2ccc(Cl)cc21 (configuration not stated),14.1 µM (active)
16,O=C1C(O)=C(O)C(=O)C(O)=C1O,inactive
17,CC1CCc2c(N3CCC(O)CC3)c(F)cc3c(=O)c(C(=O)O)cn1c23 (configuration not stated),inactive
18,Oc1c(Cl)cc(Cl)c(Cl)c1Cc1c(O)c(Cl)cc(Cl)c1Cl,12.6 µM (active)
19,CN(C)CCOC(c1ccc(Cl)cc1)c1ccccn1 (configuration not stated),inactive
20,COc1ccccc1N1CCN(CCCCNC(=O)c2ccc(-c3ccc(C(C)=O)cc3)cc2)CC1,inactive
21,CO[C@]12C[C@@H](COC(=O)c3cncc(Br)c3)CN(C)[C@@H]1Cc1cn(C)c3cccc2c13,inactive
22,CC(C)(C)NC[C@H](O)COc1nsnc1N1CCOCC1,7.94 µM (active)
23,CN(C)CCN1C(=O)c2ccccc2N(C)c2ccccc21,inactive
24,CCN(CC)CCOc1ccccc1C(=O)CCc1ccccc1,inactive
25,CC[N+](C)(CC)CCOC(=O)C(O)(c1ccccc1)C1CCCCC1 (configuration not stated),inactive
